Records with an inconclusive call do not appear. Where a call stands in place of a potency, no number is given. Activity calls are given as the source filed them. The call rests on the fitted dose curve.
How the values were obtained:
[1] = Cytotoxicity counterscreen for inhibitors of SARS-CoV-2 cell entry (AID 1645845); further: nearly all actives have a fitted effect of over 50% in size
In short: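 After a 15 min room-temperature ATPLite 1step step, luminescence reflected ATP remaining in HEK293-ACE2 cells exposed to compound for 1 h plus 48 h at 37 C, with percent activity set by cell and no-cell controls.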

[2] = Primary qHTS to identify inhibitors of SARS-CoV-2 cell entry (AID 1645846); conditions: activity change, negative = inhibition: at 57.1 µM (top of the series) unless noted; further: nearly all actives have a fitted effect of over 45% in size
In short: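 Using luciferase-reporting pseudoviruses carrying Wuhan-Hu-1 spike, the screen tracks entry into stably ACE2-expressing cells over 48 hr. Activity is expressed relative to spike particles versus particles lacking any fusion protein.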

SMILES: N#CSCC(=O)O
- Potency [1]: inactive
- Potency [2]: inactive

SMILES: CN1CCN(CC(=O)N2c3ccccc3C(=O)Nc3cccnc32)CC1
- outcome [1]: inactive [at 5.25 µM]
- outcome [2]: inactive [at 5.25 µM]

SMILES: CC1c2ccccc2CN1NC(=O)c1ccc(Cl)c(S(N)(=O)=O)c1 (centres undefined)
- Potency [1]: inactive
- activity change, negative = inhibition [2]: -22.6%

SMILES: CO/N=C(/C(=O)N[C@@H]1C(=O)N2C(C(=O)[O-])=C(C[n+]3ccn4ncccc43)CS[C@H]12)c1nsc(N)n1
- Potency [1]: inactive
- Potency [2]: inactive

SMILES: CCC1=C(C)CN(C(=O)NCCc2ccc(S(=O)(=O)NC(=O)NC3CCC(C)CC3)cc2)C1=O (centres undefined)
- Potency [1]: inactive
- Potency [2]: inactive

SMILES: O=C(OCC1(COC(=O)c2cccnc2)CCCC(COC(=O)c2cccnc2)(COC(=O)c2cccnc2)C1O)c1cccnc1
- Potency [1]: inactive
- activity change, negative = inhibition [2]: -30.1%

SMILES: Nc1nc(/C(=C/CC(=O)O)C(=O)N[C@@H]2C(=O)N3C(C(=O)O)=CCS[C@H]23)cs1
- Potency [1]: inactive
- activity change, negative = inhibition [2]: -21.3%

SMILES: CC(=O)O[C@@H]1C(=O)O[C@@H]2[C@H]1OC(=O)[C@@H]2OC(C)=O
- Potency [1]: inactive
- activity change, negative = inhibition [2]: -38.2%

SMILES: O=C(O)CCCCC1CCSS1 (centres undefined)
- Potency [1]: inactive
- Potency [2]: inactive

SMILES: NCC[C@H](O)C(=O)N[C@@H]1C[C@H](N)[C@@H](O[C@H]2O[C@H](CN)[C@@H](O)[C@H](O)[C@@H]2O)[C@H](O)[C@@H]1O[C@H]1O[C@H](CO)[C@@H](O)[C@H](N)[C@@H]1O
- outcome [1]: inactive [at 0.702 µM]
- activity change, negative = inhibition [2]: -28% [at 0.702 µM]

SMILES: Cc1cccc(C)c1NC(=O)CC12CCCN1CCC2
- Potency [1]: inactive
- activity change, negative = inhibition [2]: -23.5%

SMILES: CC1CCc2c(N3CCC(O)CC3)c(F)cc3c(=O)c(C(=O)O)cn1c23 (centres undefined)
- Potency [1]: inactive
- Potency [2]: inactive

Reference: PubChem BioAssay (NCATS)
